Drawing on PMC7862700, “An all-to-all approach to the identification of sequence-specific readers for epigenetic DNA modifications on cytosine”, this text covers binding signal for eight sequences.

Holding throughout (assay): DAPPL (digital affinity profiling via proximity ligation, sequencing); 10 mM Tris-HCl pH 7.5, 50 mM NaCl, 1 mM DTT, 4% glycerol, room temperature, 30 min; GST-TFs on glutathione beads, 16-mer random dsDNA library, 0.1% formaldehyde crosslink after washing; high values mean tight binding
Holding throughout (conditions): protein: recombinant; tags: N-terminal GST; dsDNA, one strand shown

Test [1] has as its target T1, FLI1 (Homo sapiens, UniProt Q01543 1-452).
T1 sequence: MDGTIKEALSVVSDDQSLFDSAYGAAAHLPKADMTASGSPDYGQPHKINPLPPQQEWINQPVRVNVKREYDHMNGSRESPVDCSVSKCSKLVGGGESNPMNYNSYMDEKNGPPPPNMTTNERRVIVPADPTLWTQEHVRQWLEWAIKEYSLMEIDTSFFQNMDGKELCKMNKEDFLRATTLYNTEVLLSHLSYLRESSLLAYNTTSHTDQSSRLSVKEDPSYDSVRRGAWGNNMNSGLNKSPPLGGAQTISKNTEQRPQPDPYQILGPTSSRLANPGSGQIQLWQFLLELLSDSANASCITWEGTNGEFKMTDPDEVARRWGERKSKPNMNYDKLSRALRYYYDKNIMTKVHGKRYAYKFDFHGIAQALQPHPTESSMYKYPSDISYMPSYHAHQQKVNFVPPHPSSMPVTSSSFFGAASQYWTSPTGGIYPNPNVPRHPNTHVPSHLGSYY
A digest of the protocol:
(§1)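 Binding signal is defined as a hexamer's read frequency for one factor over its frequency for the tag-only sample. To obtain reads, GST-fused human transcription factors were expressed in yeast, captured on glutathione beads, barcoded with DNA and pooled with that sample. Pools met 200 nmole of a 16-mer random double-stranded DNA library in Tris/NaCl/DTT/glycerol buffer for 30 min at room temperature before washing, 0.1% formaldehyde crosslinking, proximity ligation (BsaI/T4 ligase, 1 h, 37 °C), PCR and Illumina NextSeq500 sequencing.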

Test [2] has as its target T2, ELK1 (Homo sapiens, UniProt P19419 1-428).
T2 sequence: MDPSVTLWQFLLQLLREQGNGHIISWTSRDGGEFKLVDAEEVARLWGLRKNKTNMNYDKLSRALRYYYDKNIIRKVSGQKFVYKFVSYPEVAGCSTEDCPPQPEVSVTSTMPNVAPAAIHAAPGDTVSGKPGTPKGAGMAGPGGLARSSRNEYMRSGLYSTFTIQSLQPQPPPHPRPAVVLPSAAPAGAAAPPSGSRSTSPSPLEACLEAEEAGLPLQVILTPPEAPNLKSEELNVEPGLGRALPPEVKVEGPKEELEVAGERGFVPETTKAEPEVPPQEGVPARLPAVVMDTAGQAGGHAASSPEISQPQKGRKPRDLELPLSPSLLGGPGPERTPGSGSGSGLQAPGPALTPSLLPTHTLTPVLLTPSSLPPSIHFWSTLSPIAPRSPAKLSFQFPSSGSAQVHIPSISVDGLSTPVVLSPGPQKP
A digest of the protocol: as §1

Test [3] has as its target T3, GABPA (Homo sapiens, UniProt Q06546 1-454).
T3 sequence: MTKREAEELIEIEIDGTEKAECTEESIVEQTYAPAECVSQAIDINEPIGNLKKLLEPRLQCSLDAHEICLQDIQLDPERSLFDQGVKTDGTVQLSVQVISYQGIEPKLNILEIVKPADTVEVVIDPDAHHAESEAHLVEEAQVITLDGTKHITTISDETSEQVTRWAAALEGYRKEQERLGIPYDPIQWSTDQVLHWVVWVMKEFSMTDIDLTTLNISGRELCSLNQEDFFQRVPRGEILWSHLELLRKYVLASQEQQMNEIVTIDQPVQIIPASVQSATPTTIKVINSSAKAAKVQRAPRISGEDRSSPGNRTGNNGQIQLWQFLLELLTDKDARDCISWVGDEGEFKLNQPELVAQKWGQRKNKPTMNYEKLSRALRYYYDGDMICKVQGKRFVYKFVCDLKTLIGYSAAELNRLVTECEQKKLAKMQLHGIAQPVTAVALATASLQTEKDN
A digest of the protocol: as §1

Test [4] deals with T4, ERG (Homo sapiens, UniProt P11308 1-479).
T4 sequence: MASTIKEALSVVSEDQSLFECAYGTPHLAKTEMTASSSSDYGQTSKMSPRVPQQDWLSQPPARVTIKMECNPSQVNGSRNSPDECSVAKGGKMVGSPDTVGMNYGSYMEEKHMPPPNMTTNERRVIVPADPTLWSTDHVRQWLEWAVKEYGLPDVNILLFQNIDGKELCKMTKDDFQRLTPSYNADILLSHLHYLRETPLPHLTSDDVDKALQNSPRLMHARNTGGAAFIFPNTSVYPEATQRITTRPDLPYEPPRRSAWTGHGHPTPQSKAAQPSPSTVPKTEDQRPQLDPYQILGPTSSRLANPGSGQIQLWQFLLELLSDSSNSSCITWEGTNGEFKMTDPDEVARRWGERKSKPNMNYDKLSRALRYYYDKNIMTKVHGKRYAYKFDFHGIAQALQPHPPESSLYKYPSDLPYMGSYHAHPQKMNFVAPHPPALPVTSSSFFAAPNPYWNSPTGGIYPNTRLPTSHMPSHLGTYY
The gist of the method: as §1

Test [5] has as its target ELF1 (Homo sapiens, UniProt P32519 1-619). A digest of the protocol: as §1
The target of test [6] is T5, EHF (Homo sapiens, UniProt Q9NZC4 1-300).
T5 sequence: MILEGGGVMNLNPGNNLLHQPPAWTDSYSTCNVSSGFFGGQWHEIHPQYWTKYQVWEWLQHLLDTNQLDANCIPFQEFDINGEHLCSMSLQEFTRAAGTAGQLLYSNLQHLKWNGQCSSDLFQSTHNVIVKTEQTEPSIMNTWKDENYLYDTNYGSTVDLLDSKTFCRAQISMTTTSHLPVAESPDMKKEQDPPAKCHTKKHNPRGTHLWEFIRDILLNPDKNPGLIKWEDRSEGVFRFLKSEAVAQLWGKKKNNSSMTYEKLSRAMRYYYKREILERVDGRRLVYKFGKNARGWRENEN
A digest of the protocol: as §1

Test [7] concerns the target SPI1 (Homo sapiens, UniProt P17947 1-270). The gist of the method:
as §1

Test [8] concerns the target SPIB (Homo sapiens, UniProt Q01892 1-262). A digest of the protocol: as §1
Test [9] has as its target T6, ELK3 (Homo sapiens, UniProt P41970 1-407).
T6 sequence: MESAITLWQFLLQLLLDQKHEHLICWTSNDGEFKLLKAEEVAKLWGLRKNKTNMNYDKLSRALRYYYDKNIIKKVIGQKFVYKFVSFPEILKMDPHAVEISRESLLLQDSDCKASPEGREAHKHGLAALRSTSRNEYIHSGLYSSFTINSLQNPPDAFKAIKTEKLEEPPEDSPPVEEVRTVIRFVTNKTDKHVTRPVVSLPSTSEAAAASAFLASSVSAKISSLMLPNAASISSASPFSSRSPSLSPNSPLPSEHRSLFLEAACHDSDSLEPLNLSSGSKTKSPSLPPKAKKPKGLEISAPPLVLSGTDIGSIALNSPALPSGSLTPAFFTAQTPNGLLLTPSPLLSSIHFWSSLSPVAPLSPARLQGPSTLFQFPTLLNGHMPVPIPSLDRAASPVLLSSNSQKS
A digest of the protocol: as §1

Sequence of ELF1 (P32519 whole entry): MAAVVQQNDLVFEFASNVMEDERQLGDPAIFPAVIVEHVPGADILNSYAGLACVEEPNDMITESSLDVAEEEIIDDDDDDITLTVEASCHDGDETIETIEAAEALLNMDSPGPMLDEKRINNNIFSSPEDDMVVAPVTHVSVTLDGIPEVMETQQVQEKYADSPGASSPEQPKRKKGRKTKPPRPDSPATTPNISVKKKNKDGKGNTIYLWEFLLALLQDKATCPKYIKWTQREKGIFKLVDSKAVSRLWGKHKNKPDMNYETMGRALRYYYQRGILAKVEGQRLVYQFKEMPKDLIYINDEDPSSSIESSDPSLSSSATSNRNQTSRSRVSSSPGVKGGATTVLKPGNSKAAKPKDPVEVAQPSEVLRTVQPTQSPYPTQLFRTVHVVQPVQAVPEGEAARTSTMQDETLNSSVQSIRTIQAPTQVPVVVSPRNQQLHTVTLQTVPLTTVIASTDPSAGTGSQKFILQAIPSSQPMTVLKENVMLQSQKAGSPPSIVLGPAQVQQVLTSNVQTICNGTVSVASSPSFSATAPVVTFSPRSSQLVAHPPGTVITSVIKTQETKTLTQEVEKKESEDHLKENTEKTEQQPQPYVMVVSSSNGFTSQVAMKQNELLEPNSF
Sequence of SPIB (Q01892 whole entry): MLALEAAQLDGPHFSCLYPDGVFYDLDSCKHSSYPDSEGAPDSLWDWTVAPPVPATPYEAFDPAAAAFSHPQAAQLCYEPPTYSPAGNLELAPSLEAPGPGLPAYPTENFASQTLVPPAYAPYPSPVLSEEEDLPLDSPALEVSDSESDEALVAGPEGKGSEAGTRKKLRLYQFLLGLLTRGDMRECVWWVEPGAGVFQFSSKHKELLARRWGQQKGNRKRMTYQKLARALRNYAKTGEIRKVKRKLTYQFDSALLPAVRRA

As for ATCTTA, the binding signal was 1.15 fold enrichment (6-mer frequency, TF over GST control) in test [1]; 1.07 fold enrichment (6-mer frequency, TF over GST control) in [2]; 1.1 fold enrichment (6-mer frequency, TF over GST control) in test [3]; 1.09 fold enrichment (6-mer frequency, TF over GST control) in test [4]; 1.15 fold enrichment (6-mer frequency, TF over GST control) in [5]; 1.04 fold enrichment (6-mer frequency, TF over GST control) in test [6]. Moreover, the binding signal was 1.01 fold enrichment (6-mer frequency, TF over GST control) in [7]; 1.03 fold enrichment (6-mer frequency, TF over GST control) in [8]; 1.11 fold enrichment (6-mer frequency, TF over GST control) in test [9].

As to AATTAA, the binding signal was 1.26 fold enrichment (6-mer frequency, TF over GST control) in [1]; 1.2 fold enrichment (6-mer frequency, TF over GST control) in [2]; 1.22 fold enrichment (6-mer frequency, TF over GST control) in test [3]; 1.26 fold enrichment (6-mer frequency, TF over GST control) in test [4]; 1.27 fold enrichment (6-mer frequency, TF over GST control) in test [5]; 1.22 fold enrichment (6-mer frequency, TF over GST control) in test [6]. Moreover, the binding signal in test [7] is 1.26 fold enrichment (6-mer frequency, TF over GST control); in test [8], 1.21 fold enrichment (6-mer frequency, TF over GST control); in [9], 1.31 fold enrichment (6-mer frequency, TF over GST control).

Turning to TAAGAA, the binding signal was 1.09 fold enrichment (6-mer frequency, TF over GST control) in [1]; 1.1 fold enrichment (6-mer frequency, TF over GST control) in test [2]; 1.15 fold enrichment (6-mer frequency, TF over GST control) in [3]; 1.05 fold enrichment (6-mer frequency, TF over GST control) in test [4]; 1.04 fold enrichment (6-mer frequency, TF over GST control) in [5]; 1.04 fold enrichment (6-mer frequency, TF over GST control) in test [6]. Besides, the binding signal in test [7] is 1.12 fold enrichment (6-mer frequency, TF over GST control); in test [8], 1.04 fold enrichment (6-mer frequency, TF over GST control); in [9], 1.15 fold enrichment (6-mer frequency, TF over GST control).

As to TCTTCC, the binding signal in test [1] is 2.61 fold enrichment (6-mer frequency, TF over GST control); in test [2], 2.52 fold enrichment (6-mer frequency, TF over GST control); in test [3], 2.39 fold enrichment (6-mer frequency, TF over GST control); in test [4], 2.86 fold enrichment (6-mer frequency, TF over GST control); in test [5] it was 2.65 fold enrichment (6-mer frequency, TF over GST control); in [6], 2.76 fold enrichment (6-mer frequency, TF over GST control). The binding signal was 2.46 fold enrichment (6-mer frequency, TF over GST control) in test [7]; 2.75 fold enrichment (6-mer frequency, TF over GST control) in test [8]; 2.79 fold enrichment (6-mer frequency, TF over GST control) in test [9].

In the case of CCTCTA, the binding signal in test [1] is 1.24 fold enrichment (6-mer frequency, TF over GST control); in test [2], 1.48 fold enrichment (6-mer frequency, TF over GST control); in [3], 1.39 fold enrichment (6-mer frequency, TF over GST control); in test [4] it was 1.32 fold enrichment (6-mer frequency, TF over GST control); in test [5], 1.42 fold enrichment (6-mer frequency, TF over GST control); in test [6], 1.31 fold enrichment (6-mer frequency, TF over GST control). The binding signal in test [7] is 1.33 fold enrichment (6-mer frequency, TF over GST control); in test [8], 1.38 fold enrichment (6-mer frequency, TF over GST control); in test [9] it was 1.32 fold enrichment (6-mer frequency, TF over GST control).

In the case of TTGCCT, the binding signal in [1] was 1.16 fold enrichment (6-mer frequency, TF over GST control); in test [2], 1.18 fold enrichment (6-mer frequency, TF over GST control); in [3] it was 1.15 fold enrichment (6-mer frequency, TF over GST control); in test [4], 1.17 fold enrichment (6-mer frequency, TF over GST control); in test [5], 1.21 fold enrichment (6-mer frequency, TF over GST control); in test [6] it was 1.13 fold enrichment (6-mer frequency, TF over GST control). The binding signal in test [7] is 1.15 fold enrichment (6-mer frequency, TF over GST control); in test [8] it was 1.25 fold enrichment (6-mer frequency, TF over GST control); in test [9], 1.3 fold enrichment (6-mer frequency, TF over GST control).

Consider TTAATA, for which the binding signal in test [1] is 1.28 fold enrichment (6-mer frequency, TF over GST control); in [2] it was 1.23 fold enrichment (6-mer frequency, TF over GST control); in test [3] it was 1.18 fold enrichment (6-mer frequency, TF over GST control); in test [4], 1.16 fold enrichment (6-mer frequency, TF over GST control); in [5], 1.16 fold enrichment (6-mer frequency, TF over GST control); in [6], 1.23 fold enrichment (6-mer frequency, TF over GST control). Also, the binding signal in test [7] was 1.09 fold enrichment (6-mer frequency, TF over GST control); in test [8], 1.22 fold enrichment (6-mer frequency, TF over GST control); in [9], 1.29 fold enrichment (6-mer frequency, TF over GST control).

On to AAAAGC, for which the binding signal in test [1] was 1.16 fold enrichment (6-mer frequency, TF over GST control); in test [2], 1.13 fold enrichment (6-mer frequency, TF over GST control); in [3], 1.14 fold enrichment (6-mer frequency, TF over GST control); in [4], 1.24 fold enrichment (6-mer frequency, TF over GST control); in test [5], 1.2 fold enrichment (6-mer frequency, TF over GST control); in [6], 1.14 fold enrichment (6-mer frequency, TF over GST control). Further, the binding signal in [7] is 1.55 fold enrichment (6-mer frequency, TF over GST control); in [8], 1.23 fold enrichment (6-mer frequency, TF over GST control); in test [9] it was 1.15 fold enrichment (6-mer frequency, TF over GST control).
